Reference: PubChem BioAssay (NCATS)
Results filed as inconclusive are left out. Active and inactive are the calls of the source. Unless noted, calls follow the shape of the dose curve; as a rule, active = well fitted curve in either direction with a large enough effect (not every such curve was filed as active); inconclusive = small, poorly fitted or top-dose-only effect, or another doubt; inactive = flat fitted curve, though single readings scatter.

Key:
[1] = Primary qHTS for small molecule stabilizers of the endoplasmic reticulum resident proteome: Secreted ER Calcium Modulated Protein (SERCaMP) assay (AID 1508630; active = well fitted curve in the direction sought with a large enough effect; an effect the other way counts as inactive or inconclusive; also: % is scaled to controls: 0 for no effect and ±100 for the full control effect)
Procedure, shortened: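 GLuc-SERCaMP-expressing SH-SY5Y cells, pretreated 16 h with compound, are challenged with thapsigargin to empty ER calcium stores; after 4 h, coelenterazine is added directly to the medium and luminescence is imaged.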

[2] = tested on: HIV-1 nucleocapsid protein NCp7 (binding to TG oligonucleotide); experiment: HIV Nucleocapsid (AID 346; call rule not given here;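 also: potency is read from the fitted curve at half-maximal effect; potency is for inhibitors that block NC binding and lower polarization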); settings: HIV-1 NC / fluorescein-TGTGTGTG probe, fluorescence polarization
Procedure, shortened: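 Fluorescence polarization readout: labelled TG4xF oligo (10 nM) with 100 nM nucleocapsid protein, high-salt (250mM NaCl) Hepes pH 7.5 buffer containing zinc and fresh reducing agents. Compounds added by pin tool; incubation 1 hr, room temperature.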

[3] = molecular target: Lysosomal acid glucosylceramidase (Homo sapiens) (UniProt P04062); experiment: Glucocerebrosidase-p2 (AID 348; in the data active = potency below about 10 µM; also: potency is read from the fitted curve at half-maximal effect); settings: purified GBA, blue fluorogenic substrate, 40 min
Sequence of Lysosomal acid glucosylceramidase (Homo sapiens) (P04062 whole entry, looked up): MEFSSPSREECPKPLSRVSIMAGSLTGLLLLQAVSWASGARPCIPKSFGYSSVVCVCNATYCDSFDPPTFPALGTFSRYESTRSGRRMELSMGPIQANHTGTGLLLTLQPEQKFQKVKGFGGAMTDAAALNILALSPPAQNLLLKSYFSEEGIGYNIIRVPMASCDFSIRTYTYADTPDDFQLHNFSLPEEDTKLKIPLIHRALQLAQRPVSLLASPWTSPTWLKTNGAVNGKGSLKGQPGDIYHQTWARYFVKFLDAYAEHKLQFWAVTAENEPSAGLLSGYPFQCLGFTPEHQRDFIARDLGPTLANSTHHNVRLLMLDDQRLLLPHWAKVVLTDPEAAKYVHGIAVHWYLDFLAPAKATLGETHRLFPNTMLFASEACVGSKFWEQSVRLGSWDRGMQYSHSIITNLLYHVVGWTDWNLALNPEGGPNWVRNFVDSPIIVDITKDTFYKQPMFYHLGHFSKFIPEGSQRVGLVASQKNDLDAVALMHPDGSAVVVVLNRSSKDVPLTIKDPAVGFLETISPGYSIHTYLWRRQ
Procedure, shortened: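 Compounds titrated from 0.6 nM upwards against 0.2 nM enzyme in pH 5.9 citric acid/KH2PO4, taurocholate, tween-20; blue fluorogenic substrate 80 uM, 40 min room temperature, stopped and read Ex 365/Em 440 for AC50.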

[4] = AP1 Signaling Pathway (AID 357); also: % is scaled to controls: 0 for no effect and ±100 for the full control effect
Procedure, shortened: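 ME-180 cells with beta-lactamase reporter under AP-1 response element, stimulated with EC50 EGF; compounds tested in titration series, 5 h at 37 °C. CCF4 substrate added 2.5 h at room temperature; 460/530 nm emission ratio gave %activity and AC50.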

[5] = molecular target: Cytochrome P450 1A2 (Homo sapiens) (UniProt P05177); experiment: p450-cyp1a2 (AID 410; calls by dose curve; also: potency is read from the fitted curve at half-maximal effect;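 as to activity change, negative = inhibition: -100% = full effect of reference inhibitor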)
Sequence of Cytochrome P450 1A2 (Homo sapiens) (P05177 whole entry, looked up): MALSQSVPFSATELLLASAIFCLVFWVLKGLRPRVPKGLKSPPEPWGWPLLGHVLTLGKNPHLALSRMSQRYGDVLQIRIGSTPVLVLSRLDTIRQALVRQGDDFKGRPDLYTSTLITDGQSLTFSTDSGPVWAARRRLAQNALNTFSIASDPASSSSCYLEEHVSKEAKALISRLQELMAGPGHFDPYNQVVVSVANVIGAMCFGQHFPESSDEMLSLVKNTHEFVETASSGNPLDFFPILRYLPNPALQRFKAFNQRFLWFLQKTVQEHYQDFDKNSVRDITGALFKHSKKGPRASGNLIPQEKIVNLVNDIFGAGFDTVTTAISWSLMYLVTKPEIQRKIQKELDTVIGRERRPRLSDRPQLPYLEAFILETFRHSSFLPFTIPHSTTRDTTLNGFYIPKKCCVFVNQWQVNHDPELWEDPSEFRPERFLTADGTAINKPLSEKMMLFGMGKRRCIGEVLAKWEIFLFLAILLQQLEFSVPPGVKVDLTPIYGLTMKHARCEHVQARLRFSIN
Procedure, shortened: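 Inhibition was calculated relative to 57 uM furafylline (full inhibition). The reaction used human CYP1A2 at 20nM with Luciferin-ME at its Km, 100uM, driven by an NADPH-regenerating system for 60 min at room temperature.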

[6] = Stat Signaling Pathway (AID 446);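 also: ME-180 cervical cancer cells given 40 pM IL-6 alongside compound; SIE-controlled beta-lactamase reporter measured as 460/530 nm FRET emission ratio; % is scaled to controls: 0 for no effect and ±100 for the full control effect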
Procedure, shortened: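 Reporter line: ME-180 cervical carcinoma, SIE-beta-lactamase. Treatment: compound with 40 pM IL-6, 5 hrs, 37 C, in low-serum OPTI-MEM with 10 mM HEPES pH 7.3. Detection: 460/530 nm fluorescence.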

[7] = molecular target: Glucocorticoid receptor (Homo sapiens) (UniProt P04150); experiment: GR-EFC Redistribution (AID 451; calls by dose curve; also: potency is read from the fitted curve at half-maximal effect); settings: CHO-K1 GR-EFC translocation, beta-gal luminescence, 2 h
Sequence of Glucocorticoid receptor (Homo sapiens) (P04150 whole entry, looked up, the tested form may be a part): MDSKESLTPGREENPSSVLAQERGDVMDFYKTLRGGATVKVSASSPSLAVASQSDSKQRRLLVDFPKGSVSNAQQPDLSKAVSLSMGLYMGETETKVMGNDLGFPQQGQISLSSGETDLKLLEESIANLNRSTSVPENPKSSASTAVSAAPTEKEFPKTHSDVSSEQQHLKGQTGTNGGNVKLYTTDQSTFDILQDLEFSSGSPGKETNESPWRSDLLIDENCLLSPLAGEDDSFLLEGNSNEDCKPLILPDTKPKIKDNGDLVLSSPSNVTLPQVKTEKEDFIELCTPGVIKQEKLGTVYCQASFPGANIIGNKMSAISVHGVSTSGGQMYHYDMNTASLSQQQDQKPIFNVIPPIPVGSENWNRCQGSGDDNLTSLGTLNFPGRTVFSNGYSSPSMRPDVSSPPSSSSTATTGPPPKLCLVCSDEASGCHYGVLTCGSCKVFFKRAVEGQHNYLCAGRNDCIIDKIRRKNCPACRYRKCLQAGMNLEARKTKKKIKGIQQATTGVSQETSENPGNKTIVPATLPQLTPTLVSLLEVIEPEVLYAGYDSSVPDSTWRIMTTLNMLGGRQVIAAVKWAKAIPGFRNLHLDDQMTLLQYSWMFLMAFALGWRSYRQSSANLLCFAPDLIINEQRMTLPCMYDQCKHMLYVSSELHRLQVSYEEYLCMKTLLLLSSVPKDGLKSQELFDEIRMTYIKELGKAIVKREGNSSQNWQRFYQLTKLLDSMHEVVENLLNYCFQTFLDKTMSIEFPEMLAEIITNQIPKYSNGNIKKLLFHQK
Procedure, shortened: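 Translocation of GR-ED fusion to nuclear EA restores b-gal, read by luminescence after 1 h room-temperature detection. Engineered CHO-K1 biosensor cells, 1,000/well, exposed 2 h at 37 C to titrations up to 46 uM final.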

[8] = molecular target: 3',5'-cyclic-AMP phosphodiesterase 4B (Homo sapiens) (UniProt Q07343); experiment: qHTS Assay for Inhibitors of PDE-IV (AID 607; active = well fitted activation curve with a large enough effect in the main read-out, with a control signal flat, not every such curve was filed as active; also: % of control where 0% means no effect)
Sequence of 3',5'-cyclic-AMP phosphodiesterase 4B (Homo sapiens) (Q07343 whole entry, looked up): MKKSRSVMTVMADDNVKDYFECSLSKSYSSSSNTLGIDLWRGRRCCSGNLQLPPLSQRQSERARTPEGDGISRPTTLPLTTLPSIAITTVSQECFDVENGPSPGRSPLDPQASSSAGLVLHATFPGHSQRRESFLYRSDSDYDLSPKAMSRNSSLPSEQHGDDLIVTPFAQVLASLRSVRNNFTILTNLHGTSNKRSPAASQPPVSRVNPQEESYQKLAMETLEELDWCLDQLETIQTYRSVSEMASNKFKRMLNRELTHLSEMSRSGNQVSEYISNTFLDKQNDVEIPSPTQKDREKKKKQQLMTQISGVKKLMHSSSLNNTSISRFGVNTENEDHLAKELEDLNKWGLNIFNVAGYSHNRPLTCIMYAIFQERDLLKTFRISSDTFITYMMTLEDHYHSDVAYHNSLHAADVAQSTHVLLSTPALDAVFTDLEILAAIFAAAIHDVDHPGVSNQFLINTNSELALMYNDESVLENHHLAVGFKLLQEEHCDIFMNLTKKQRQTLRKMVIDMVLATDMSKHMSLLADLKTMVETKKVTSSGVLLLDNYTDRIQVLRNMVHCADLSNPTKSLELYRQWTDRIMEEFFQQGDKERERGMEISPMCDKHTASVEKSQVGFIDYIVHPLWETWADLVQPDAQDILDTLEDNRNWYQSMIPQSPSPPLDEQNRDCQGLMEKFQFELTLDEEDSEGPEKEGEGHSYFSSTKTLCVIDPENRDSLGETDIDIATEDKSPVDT
Procedure, shortened: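 Cell-based read-out of cAMP via a modified cyclic nucleotide-gated channel and membrane potential dye (535/590 nm) in HEK293 cells expressing PDE4 endogenously. Compounds tested up to 22.9 uM final; 100 uM RO 20-1724 reference.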

[9] = qHTS Assay for Lipid Storage Modulators (AID 1519; calls by dose curve); settings: Drosophila S3 cells, BODIPY lipid droplet/cell ratio, laser cytometry, cells loaded with oleic acid; for activity change, negative = inhibition: at 57.5 µM (top of the series)
Procedure, shortened: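 Cells seeded at 5,000 per well were treated with compounds over a concentration series and loaded with oleic acid (400 uM, as added). Lipid droplet fluorescence (488 nm excitation, 500-530 nm channel) was read by laser-scanning cytometry and normalized to 20 uM Triacsin C.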

[10] = molecular target: Mitogen-activated protein kinase 10 (Mus musculus) (UniProt Q61831); experiment: JNK3 AlphaScreen Assay (AID 530);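 also: kinase came from lysate of stimulated human HepG2 cells; signal reports phosphorylation of biotinylated GST-cJun 1-79 at Ser73 with 10 µM ATP; % is scaled to controls: 0 for no effect and ±100 for the full control effect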
Procedure, shortened: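 Room-temperature AlphaScreen kinase assay; pre-activated HepG2 lysate as JNK3 source, biotin-GST-cJun(1-79) substrate, 10 uM ATP, compound 15 min preincubation.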

[11] = molecular target: Cytochrome P450 3A4 (Homo sapiens) (UniProt P08684); experiment: qHTS Assay for Inhibitors and Substrates of Cytochrome P450 3A4 (AID 884; active = well fitted curve in the direction sought with a large enough effect; an effect the other way counts as inactive or inconclusive; also: nearly all actives have a fitted effect of over 50% in size; also: potency is read from the fitted curve at half-maximal effect)
Sequence of Cytochrome P450 3A4 (Homo sapiens) (P08684 whole entry, looked up): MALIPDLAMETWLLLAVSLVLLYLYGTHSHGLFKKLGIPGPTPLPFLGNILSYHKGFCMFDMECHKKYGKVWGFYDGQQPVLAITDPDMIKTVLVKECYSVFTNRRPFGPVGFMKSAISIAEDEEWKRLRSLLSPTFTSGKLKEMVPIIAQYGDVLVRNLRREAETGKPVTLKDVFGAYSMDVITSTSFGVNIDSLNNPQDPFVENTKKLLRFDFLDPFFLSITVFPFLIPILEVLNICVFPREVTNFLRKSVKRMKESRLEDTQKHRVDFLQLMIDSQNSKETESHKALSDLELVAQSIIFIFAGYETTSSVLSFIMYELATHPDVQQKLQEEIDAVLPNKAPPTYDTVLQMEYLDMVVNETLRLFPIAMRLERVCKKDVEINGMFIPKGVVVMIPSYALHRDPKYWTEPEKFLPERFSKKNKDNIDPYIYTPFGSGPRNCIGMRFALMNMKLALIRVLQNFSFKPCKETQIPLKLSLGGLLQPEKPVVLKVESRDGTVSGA
Procedure, shortened: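 20 nM human CYP3A4 with 25 uM Luciferin-PPXE (at KM) in 200 mM KPO4, preincubated 10 min with compound; NADPH regeneration started a 60 min RT reaction. Luciferin detected by luminescence, normalized to 57 uM ketoconazole as full inhibition.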

[12] = molecular target: Cytochrome P450 3A4 (Homo sapiens) (UniProt P08684); experiment: qHTS Assay for Activators of Cytochrome P450 3A4 (AID 885; active = well fitted curve in the direction sought with a large enough effect; an effect the other way counts as inactive or inconclusive; also: nearly all actives have a fitted effect of over 65% in size)
Procedure, shortened: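 Signal was normalized against complete inhibition by 57 uM ketoconazole. The reaction used 20nM CYP3A4 with 25uM Luciferin-PPXE, 10-min compound preincubation and a 60-min NADPH-supported step at RT.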

[13] = molecular target: Cytochrome P450 2D6 (Homo sapiens) (UniProt P10635); experiment: qHTS Assay for Inhibitors and Substrates of Cytochrome P450 2D6 (AID 891; active = well fitted curve in the direction sought with a large enough effect; an effect the other way counts as inactive or inconclusive; also: nearly all actives have a fitted effect of over 60% in size; also: potency is read from the fitted curve at half-maximal effect)
Sequence of Cytochrome P450 2D6 (Homo sapiens) (P10635 whole entry, looked up): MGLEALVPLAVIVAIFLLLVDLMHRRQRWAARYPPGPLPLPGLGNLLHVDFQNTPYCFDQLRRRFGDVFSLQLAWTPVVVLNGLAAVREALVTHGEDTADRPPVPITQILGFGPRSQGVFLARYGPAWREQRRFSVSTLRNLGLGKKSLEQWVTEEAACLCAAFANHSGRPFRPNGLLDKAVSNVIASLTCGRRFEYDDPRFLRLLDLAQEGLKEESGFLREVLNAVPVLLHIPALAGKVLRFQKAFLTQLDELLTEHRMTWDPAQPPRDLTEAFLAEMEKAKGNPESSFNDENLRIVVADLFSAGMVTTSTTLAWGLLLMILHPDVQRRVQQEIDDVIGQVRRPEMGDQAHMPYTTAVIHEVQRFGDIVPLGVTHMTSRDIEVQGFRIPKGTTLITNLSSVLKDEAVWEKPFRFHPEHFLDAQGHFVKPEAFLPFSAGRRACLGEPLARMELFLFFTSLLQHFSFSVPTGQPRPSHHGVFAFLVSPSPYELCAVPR
Procedure, shortened: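 Human CYP2D6 (5 nM) with 30 uM Luciferin-ME EGE (at Km) in 100 mM KPO4, compound preincubated 10 min, then NADPH regeneration system for 60 min at room temperature. Luciferin read by luminescence; normalized to 1.43 uM quinidine.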

[14] = NFAT Signaling Pathway (AID 444); settings: Jurkat NFAT-bla M1, carbachol, beta-lactamase ratio, 5 h; at 7.69 µM (top of the series)
Procedure, shortened: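 Read-out: CCF4 FRET ratio (460 nm/530 nm) after 1 h RT dye loading, used for %activity and AC50 from titration series. Cells: Jurkat NFAT-β-lactamase/M1 line, treated with compound plus 1 uM carbachol for 5 h, 37 °C.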

[15] = molecular target: Cytochrome P450 2C9 (Homo sapiens) (UniProt P11712); experiment: qHTS Assay for Inhibitors and Substrates of Cytochrome P450 2C9 (AID 883; active = well fitted curve in the direction sought with a large enough effect; an effect the other way counts as inactive or inconclusive; also: % is scaled to controls: 0 for no effect and ±100 for the full control effect; nearly all actives have a fitted effect of over 60% in size)
Sequence of Cytochrome P450 2C9 (Homo sapiens) (P11712 whole entry, looked up): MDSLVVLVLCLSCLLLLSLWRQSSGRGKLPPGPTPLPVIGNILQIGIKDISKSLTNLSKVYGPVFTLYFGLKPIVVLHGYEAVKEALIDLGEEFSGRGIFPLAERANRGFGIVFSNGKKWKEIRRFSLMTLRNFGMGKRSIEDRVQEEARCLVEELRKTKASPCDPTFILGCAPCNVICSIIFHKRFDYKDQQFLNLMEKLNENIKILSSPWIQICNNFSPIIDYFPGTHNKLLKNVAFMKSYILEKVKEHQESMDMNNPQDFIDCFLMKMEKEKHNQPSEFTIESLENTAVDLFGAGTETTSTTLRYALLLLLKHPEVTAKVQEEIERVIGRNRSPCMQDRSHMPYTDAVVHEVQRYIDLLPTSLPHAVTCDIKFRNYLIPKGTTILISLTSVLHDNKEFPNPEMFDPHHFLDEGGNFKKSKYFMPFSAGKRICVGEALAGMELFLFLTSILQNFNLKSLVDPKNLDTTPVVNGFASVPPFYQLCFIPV
Procedure, shortened: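 Inhibition of CYP2C9 is scored as loss of luminescence, with 57uM sulphaphenazole defining 100% inhibition. Substrate Luciferin-H is used at 100uM, equal to its KM; enzyme at 10nM in 25mM KPO4, 60 min at 37C with NADPH regeneration.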

[16] = molecular target: Cytochrome P450 2C19 (Homo sapiens) (UniProt P33261); experiment: qHTS Assay for Inhibitors and Substrates of Cytochrome P450 2C19 (AID 899; active = well fitted curve in the direction sought with a large enough effect; an effect the other way counts as inactive or inconclusive; also: % is scaled to controls: 0 for no effect and ±100 for the full control effect; nearly all actives have a fitted effect of over 60% in size)
Sequence of Cytochrome P450 2C19 (Homo sapiens) (P33261 whole entry, looked up): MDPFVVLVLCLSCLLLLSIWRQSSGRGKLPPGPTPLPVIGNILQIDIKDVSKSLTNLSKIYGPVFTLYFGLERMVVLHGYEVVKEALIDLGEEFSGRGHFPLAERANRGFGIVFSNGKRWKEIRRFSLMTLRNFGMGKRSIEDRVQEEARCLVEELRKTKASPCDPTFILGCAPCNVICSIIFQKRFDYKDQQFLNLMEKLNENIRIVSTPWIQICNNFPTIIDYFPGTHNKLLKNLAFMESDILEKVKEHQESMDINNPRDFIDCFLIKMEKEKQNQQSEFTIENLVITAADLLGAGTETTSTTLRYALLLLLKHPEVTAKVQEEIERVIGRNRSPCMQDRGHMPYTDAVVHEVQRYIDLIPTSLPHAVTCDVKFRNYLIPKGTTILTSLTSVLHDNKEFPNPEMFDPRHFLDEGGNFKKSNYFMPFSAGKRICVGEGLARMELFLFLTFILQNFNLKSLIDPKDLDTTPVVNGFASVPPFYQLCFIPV
Procedure, shortened: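 5nM enzyme + 10uM Luciferin-H EGE (=KM), 50mM KPO4; cpd pin-transferred, 10 min 37C; NADPH regen, 60 min 37C; stopped w/ luciferin detection reagent, 20 min; luminescence. Normalized to 57uM ketoconazole (AC100).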

[17] = measured here: cell count channel max response
[18] = measured here: lipid channel max response

COc1ccc(/C=C/C(=O)N2CC3C[C@@H](C2)Cn2c3cccc2=O)cc1OC
inactive: outcome [1]

COC(=O)N1CCC2(CCCN(C)C2)CC1
6.44%: max response [9, 17]
inactive: Potency [2] > 20 µM | Potency [3] > 11.4 µM | outcome [4] | Potency [5] | outcome [6] | Potency [7] > 46 µM | Potency [8] | activity change, negative = inhibition [9] 0.789% | outcome [1]
8.69%: max response [9, 18]

C[C@@H]1C[C@@H](O)[C@@]2(O)[C@]13CC(=O)OC[C@]2(C)[C@@](C)(O)C(=O)C3
inactive: outcome [1]

CC(n1cc(C[C@H](N)C(=O)O)c2ccccc21)n1cc(C[C@H](N)C(=O)O)c2ccccc21
inactive: outcome [1]

N#Cc1ccc(CN2CC[C@@]3(CCCN(C(=O)Oc4ccccc4)C3)C2)cc1
20.4%: max response [9, 17]
28.4%: max response [9, 18]
active: Potency [5] 12.6 µM | Potency [11] 7.94 µM | Potency [13] 3.16 µM
inactive: Potency [2] > 20 µM | Potency [3] > 11.4 µM | outcome [4] | outcome [6] | outcome [10] | Potency [8] | Potency [12] | activity change, negative = inhibition [9] 4.98% | outcome [1]

CN1CC[C@@]2(CCCN(C(=O)c3ccncc3)C2)C1
8.97%: max response [9, 18]
inactive: Potency [2] > 20 µM | Potency [3] > 11.4 µM | outcome [4] | Potency [5] | outcome [6] | Potency [7] > 46 µM | outcome [10] | Potency [8] | Potency [12] | activity change, negative = inhibition [9] 0.0036% | outcome [1]
5.11%: max response [9, 17]

O=C(Nc1ccccc1)N1CC[C@@]2(CCCN(C(=O)Oc3ccccc3)C2)C1
active: Potency [5] 15.8 µM
9%: max response [9, 17]
23.4%: max response [9, 18]
inactive: Potency [2] > 20 µM | Potency [3] > 11.4 µM | outcome [4] | outcome [6] | Potency [7] > 46 µM | outcome [10] | Potency [12] | activity change, negative = inhibition [9] 8.84% | outcome [1]

Cc1noc(C)c1C(=O)N1CCC[C@@]2(CCN(CC(C)C)C2)C1
inactive: Potency [2] > 20 µM | Potency [3] > 11.4 µM | outcome [4] | activity change, negative = inhibition [14] 12.5% | Potency [7] > 46 µM | outcome [10] | Potency [8] | activity change, negative = inhibition [9] 5.3% | outcome [1]
6.03%: max response [9, 17]
15.4%: max response [9, 18]

CC(C)NC(=O)N1CC[C@@]2(CCCNC2)C1
13.7%: max response [9, 17]
18.1%: max response [9, 18]
inactive: Potency [2] > 20 µM | Potency [3] > 11.4 µM | outcome [4] | Potency [5] | outcome [6] | Potency [7] > 46 µM | outcome [10] | Potency [8] | Potency [15] | Potency [11] | Potency [13] | Potency [16] | activity change, negative = inhibition [9] 0.953% | outcome [1]

CCCC[N+]12C3CC(C(CC)[C@H]1O)[C@@H]1C(O)C4(C[C@@H]12)c1ccccc1N(C)C34 (some centres not stated)
inactive: outcome [1]

CC[C@]12CCCN3CCC4(c5ccccc5NC4C(C(=O)O)C1)C32 (some centres not stated)
inactive: outcome [1]

O=C(O)c1ccc(NC(=O)N2C[C@H]3C[C@@H](C2)c2cccc(=O)n2C3)cc1
inactive: outcome [1]

CS(=O)(=O)N1CCC2(CC1)CN(Cc1ccncc1)C2
27.2%: max response [9, 18]
21.7%: max response [9, 17]
inactive: Potency [2] > 20 µM | Potency [3] > 11.4 µM | outcome [4] | Potency [5] | outcome [6] | outcome [10] | Potency [8] | Potency [12] | activity change, negative = inhibition [9] 4.09% | outcome [1]

O=C(c1csnn1)N1CCC[C@@]2(CCN(Cc3ccncc3)C2)C1
28.5%: max response [9, 18]
inactive: Potency [2] > 20 µM | Potency [3] > 11.4 µM | outcome [4] | outcome [6] | Potency [7] > 46 µM | outcome [10] | Potency [8] | activity change, negative = inhibition [9] 4.95% | outcome [1]
21.7%: max response [9, 17]

c1ccc(N2CC[C@@]3(CCCNC3)C2)nc1
16.2%: max response [9, 18]
inactive: Potency [2] > 20 µM | Potency [3] > 11.4 µM | outcome [4] | Potency [5] | outcome [6] | Potency [7] > 46 µM | outcome [10] | Potency [8] | Potency [12] | activity change, negative = inhibition [9] 2.13% | outcome [1]
12.4%: max response [9, 17]

CN1CCCC2(CCN(C(=O)c3ccncc3)CC2)C1
inactive: Potency [2] > 20 µM | Potency [3] > 11.4 µM | outcome [4] | Potency [5] | outcome [6] | Potency [7] > 46 µM | outcome [10] | Potency [8] | Potency [15] | activity change, negative = inhibition [9] 2.07% | outcome [1]
19.9%: max response [9, 18]
15.5%: max response [9, 17]

CCCOC(=O)c1cc2c(cn1)[nH]c1ccccc12
inactive: outcome [1]

CCOC(=O)c1ncc2[nH]c3ccc(OCc4ccccc4)cc3c2c1COC
inactive: outcome [1]

O=C(O)[C@@H]1Cc2[nH]cnc2C(c2cccnc2)N1 (some centres not stated)
inactive: outcome [1]

c1csc(CN2CC3(CCNCC3)C2)n1
inactive: Potency [3] > 11.4 µM | outcome [4] | Potency [5] | activity change, negative = inhibition [14] 5.76% | outcome [6] | Potency [7] > 46 µM | outcome [10] | Potency [8] | activity change, negative = inhibition [9] 9.28% | outcome [1]
10.7%: max response [9, 17]
24.8%: max response [9, 18]

c1cnc(N2CC3(CCNCC3)C2)nc1
inactive: Potency [2] > 20 µM | outcome [4] | activity change, negative = inhibition [14] -1.58% | outcome [6] | outcome [10] | Potency [8] | activity change, negative = inhibition [9] 1.55% | outcome [1]
11.6%: max response [9, 17]
15.7%: max response [9, 18]
